According to PubChem BioAssay (Tox21):
A number with no mark means an inactive call. Records with an inconclusive call do not appear. Where a call stands in place of a potency, no number is given. Calls of active or inactive are those of the source. Calls follow the shape of the dose curve; as a rule, active = well fitted curve in the direction sought with a large enough effect in the repeat runs; inconclusive = weak or mixed curves; inactive = no such curve, though single readings can be large; an effect the other way counts as inactive or inconclusive.

Key:
[1] = A CellTox Green Cytotoxicity Assay to monitor cytotoxicity in HEK293 cells - 40 hour (AID 1224871); conditions: CellTox Green fluorescence; series mostly up to 76.8 µM; also: nearly all actives have a fitted effect of over 45% in size; also: potency is read from the fitted curve at half-maximal effect
In short: (§1)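 HEK293 cells premixed with CellTox Green dye were seeded at 600 cells/well and left 5 h at 37 C/5% CO2 before pin transfer of 23 nL compound in DMSO. Fluorescence from dye bound to dead-cell DNA was read during 40 h treatment.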

[2] = qHTS RealTime-Glo MT Cell Viability Assay in HEK293 cells - 16 hour (AID 1224872); conditions: RealTime-Glo luminescence; series mostly up to 76.8 µM; also: top concentration of the series differs between compounds; nearly all actives have a fitted effect of over 50% in size
In short: (§2)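 Luminescence generated by NanoLuc from substrate produced by living HEK293 cells served as the viability signal. Each value reflects the reading at its stated time point during continuous 40 h compound exposure at 37 C.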

[3] = qHTS RealTime-Glo MT Cell Viability Assay in HepG2 cells - 8 hour (AID 1224873); conditions: RealTime-Glo luminescence; series mostly up to 76.8 µM; also: nearly all actives have a fitted effect of over 55% in size
In short: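 HepG2 cells (600/well) mixed with RealTime-Glo MT reagent, settled 5 h at 37 C/5% CO2 before compound addition. Nonlytic NanoLuc luminescence from viable-cell prosubstrate reduction read repeatedly during 40 h treatment at 37 C.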

[4] = qHTS RealTime-Glo MT Cell Viability Assay in HEK293 cells - 40 hour (AID 1224874); conditions: RealTime-Glo luminescence; max response: stronger effect = lower value; also: nearly all actives have a fitted effect of over 50% in size
In short: (§3)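 HEK293 cells mixed with RealTime-Glo reagents (NanoLuc plus cell-permeant prosubstrate) at 600 cells/well, preincubated 5 h at 37 C/5% CO2, then given 23 nL compound in DMSO. Nonlytic luminescence from viable cells was read at 0, 8, 16, 24, 32 and 40 h.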

[5] = A CellTox Green Cytotoxicity Assay to monitor cytotoxicity in HEK293 cells - 24 hour (AID 1224875); conditions: CellTox Green fluorescence; series mostly up to 76.8 µM; also: nearly all actives have a fitted effect of over 45% in size; also: potency is read from the fitted curve at half-maximal effect
In short: as §1

[6] = A CellTox Green Cytotoxicity Assay to monitor cytotoxicity in HepG2 cells - 16 hour (AID 1224876); conditions: CellTox Green fluorescence; series mostly up to 76.8 µM; also: nearly all actives have a fitted effect of over 45% in size
In short: (§4)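 HepG2 cells were seeded together with the CellTox Green dye at 600 cells/well, left 5 h at 37 C/5% CO2, then given compounds in DMSO. Fluorescence from dye bound to dead-cell DNA was read repeatedly over 40 h of treatment at 37 C.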

[7] = qHTS RealTime-Glo MT Cell Viability Assay in HepG2 cells - 32 hour (AID 1224877); conditions: RealTime-Glo luminescence; series mostly up to 76.8 µM; also: nearly all actives have a fitted effect of over 55% in size
In short: (§5)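 Tox21 10K library screened in qHTS format on HepG2 cells carrying RealTime-Glo reagents. Compounds were added after a 5 h preincubation, and the luminescent signal from continuous culture was measured repeatedly during 40 h treatment.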

[8] = A CellTox Green Cytotoxicity Assay to monitor cytotoxicity in HepG2 cells - 24 hour (AID 1224878); conditions: CellTox Green fluorescence; series mostly up to 76.8 µM; also: nearly all actives have a fitted effect of over 45% in size
In short: as §4

[9] = A CellTox Green Cytotoxicity Assay to monitor cytotoxicity in HepG2 cells - 40 hour (AID 1224879); conditions: CellTox Green fluorescence; series mostly up to 76.8 µM; also: nearly all actives have a fitted effect of over 40% in size
In short: as §4

[10] = qHTS RealTime-Glo MT Cell Viability Assay in HEK293 cells - 0 hour (AID 1224880); conditions: RealTime-Glo luminescence; series mostly up to 76.8 µM
In short: as §3

[11] = A CellTox Green Cytotoxicity Assay to monitor cytotoxicity in HEK293 cells - 32 hour (AID 1224881); conditions: CellTox Green fluorescence; series mostly up to 76.8 µM; also: nearly all actives have a fitted effect of over 40% in size; also: potency is read from the fitted curve at half-maximal effect
In short: as §1

[12] = A CellTox Green Cytotoxicity Assay to monitor cytotoxicity in HepG2 cells - 0 hour (AID 1224882); conditions: CellTox Green fluorescence; series mostly up to 76.8 µM; also: nearly all actives have a fitted effect of over 35% in size
In short: as §4

[13] = A CellTox Green Cytotoxicity Assay to monitor cytotoxicity in HepG2 cells - 32 hour (AID 1224883); conditions: CellTox Green fluorescence; series mostly up to 76.8 µM; also: nearly all actives have a fitted effect of over 50% in size
In short: as §4

[14] = A CellTox Green Cytotoxicity Assay to monitor cytotoxicity in HEK293 cells - 8 hour (AID 1224884); conditions: CellTox Green fluorescence; series mostly up to 76.8 µM; also: nearly all actives have a fitted effect of over 35% in size
In short: as §1

[15] = qHTS RealTime-Glo MT Cell Viability Assay in HepG2 cells - 16 hour (AID 1224885); conditions: RealTime-Glo luminescence; series mostly up to 76.8 µM; also: nearly all actives have a fitted effect of over 50% in size
In short: as §5

[16] = qHTS RealTime-Glo MT Cell Viability Assay in HEK293 cells - 24 hour (AID 1224886); conditions: RealTime-Glo luminescence; series mostly up to 76.8 µM
In short: as §2

[17] = A CellTox Green Cytotoxicity Assay to monitor cytotoxicity in HEK293 cells - 16 hour (AID 1224888); conditions: CellTox Green fluorescence; series mostly up to 76.8 µM; also: nearly all actives have a fitted effect of over 35% in size; also: potency is read from the fitted curve at half-maximal effect
In short: as §1

[18] = qHTS RealTime-Glo MT Cell Viability Assay in HepG2 cells - 0 hour (AID 1224889); conditions: RealTime-Glo luminescence; series mostly up to 76.8 µM; also: nearly all actives have a fitted effect of over 50% in size
In short: as §5

[19] = A CellTox Green Cytotoxicity Assay to monitor cytotoxicity in HepG2 cells - 8 hour (AID 1224890); conditions: CellTox Green fluorescence; series mostly up to 76.8 µM; also: nearly all actives have a fitted effect of over 45% in size
In short: as §4

[20] = qHTS RealTime-Glo MT Cell Viability Assay in HEK293 cells - 8 hour (AID 1224887); conditions: RealTime-Glo luminescence; series mostly up to 76.8 µM
In short: as §3

| Compound | Potency [1] | Potency [2] | Potency [3] | max response [4] | Potency [5] | Potency [6] | Potency [7] | Potency [8] | Potency [9] | outcome [10] | Potency [11] | outcome [12] | Potency [13] | Potency [14] | Potency [15] | Potency [16] | Potency [17] | Potency [18] | Potency [19] | Potency [20] |
| --- | --- | --- | --- | --- | --- | --- | --- | --- | --- | --- | --- | --- | --- | --- | --- | --- | --- | --- | --- | --- |
| CCCSP(=O)(OCC)Oc1ccc(Br)cc1Cl (centres undefined) | inactive | inactive | inactive | -3.49% | inactive | inactive | inactive | inactive | inactive | inactive | inactive | inactive | inactive | inactive | inactive | inactive | inactive | inactive | inactive | – |
| CCN(Cc1ccc(Cl)nc1)/C(=C/[N+](=O)[O-])NC | inactive | inactive | inactive | 2.66% | inactive | inactive | inactive | inactive | inactive | inactive | inactive | inactive | inactive | inactive | inactive | inactive | inactive | inactive | inactive | inactive |
| O=[N+]([O-])c1cccc2cccnc12 | inactive | inactive | inactive | -7.09% | inactive | inactive | inactive | inactive | inactive | inactive | inactive | inactive | inactive | inactive | inactive | inactive | inactive | inactive | inactive | – |
| CCOC(=O)C1(c2ccccc2)CCN(CCc2ccc(N)cc2)CC1 | inactive | inactive | inactive | -22.8% | inactive | inactive | inactive | inactive | inactive | inactive | inactive | inactive | inactive | inactive | inactive | inactive | inactive | – | inactive | inactive |
| CCOP(=S)(OCC)Oc1cc(-c2ccccc2)on1 | inactive | inactive | inactive | -12.9% | inactive | inactive | inactive | inactive | inactive | inactive | inactive | inactive | inactive | inactive | inactive | inactive | inactive | inactive | inactive | – |
| O=[N+]([O-])c1cc(Cl)c(Cl)c(Cl)c1 | 21.7 µM (active) | inactive | inactive | 5.08% | 21.7 µM (active) | inactive | inactive | inactive | inactive | inactive | 21.7 µM (active) | inactive | inactive | inactive | inactive | inactive | 21.7 µM (active) | – | inactive | inactive |
| OCCBr | inactive | inactive | inactive | 13.1% | inactive | inactive | inactive | inactive | inactive | inactive | inactive | inactive | inactive | inactive | – | inactive | inactive | inactive | inactive | inactive |
| CN(N=O)C(N)=O | inactive | inactive | inactive | 10.1% | inactive | inactive | inactive | inactive | inactive | inactive | inactive | inactive | inactive | inactive | – | inactive | inactive | inactive | inactive | inactive |
| ClCCCN1CCN(c2cccc(Cl)c2)CC1 | inactive | inactive | inactive | -25.9% | inactive | inactive | inactive | inactive | inactive | inactive | inactive | inactive | inactive | – | inactive | inactive | inactive | inactive | inactive | inactive |
| CC1(C)COP(Oc2ccccc2)OC1 | inactive | inactive | inactive | -1.45% | inactive | inactive | inactive | inactive | inactive | inactive | inactive | inactive | inactive | – | inactive | inactive | inactive | inactive | inactive | inactive |
| O=S(=O)(O)C(F)(F)C(F)(F)C(F)(F)C(F)(F)C(F)(F)C(F)(F)F | inactive | inactive | inactive | 2.43% | inactive | inactive | inactive | inactive | inactive | inactive | inactive | inactive | inactive | – | – | inactive | inactive | inactive | inactive | inactive |
| ClC(Cl)Br | inactive | inactive | inactive | 8.21% | inactive | inactive | inactive | inactive | inactive | inactive | inactive | inactive | inactive | – | – | inactive | inactive | inactive | inactive | inactive |
| CCNc1nc(NC(C)C)nc(OC)n1 | inactive | inactive | inactive | -7.59% | inactive | inactive | inactive | inactive | inactive | inactive | inactive | inactive | inactive | – | inactive | inactive | inactive | inactive | inactive | inactive |
| N#Cc1ccncc1 | inactive | inactive | inactive | 11.4% | inactive | inactive | inactive | inactive | inactive | inactive | inactive | inactive | – | inactive | inactive | inactive | inactive | inactive | inactive | inactive |
| ClCC(Cl)Cl | inactive | inactive | inactive | -2.64% | inactive | inactive | inactive | inactive | inactive | inactive | inactive | inactive | inactive | – | inactive | inactive | inactive | inactive | inactive | inactive |
